Source: PubChem
Rows were chosen to be rich in hits. Some 3.6% of all compounds tested hit in one or more screens of this group.
BoNT A protease: BoNT A light chain protease inhibition. multiplex microsphere protease substrate cleavage, flow cytometry. inhibition, % at 10 µM. hit rate 0.17% among 360,000. AID 588499
Autofluor counter: counter-screen for toxin protease inhibitors: compound fluorescence | hit rate 3.1% among 360,000 | compound autofluorescence counterscreen, microsphere flow cytometry; stronger effect = higher value | fluorescence intensity (no concentration beside the values) | AID 624483; in the data active means fluorescence intensity above about 16000; inconclusive means no clear call, values can overlap the other calls
BoNT-F LC inh: BoNT F light chain protease inhibition; hit rate 0.22% among 360,000; inhibition, % at 10 µM; Multiplex microsphere protease cleavage assay, flow cytometry; AID 588497; in the data active means inhibition above about 35%, passing the limit was not always enough; inconclusive means no clear call, values can overlap the other calls
MazEF act: MazEF (E. coli) toxin RNase activation | P0AE70 | FAM/BHQ RNA-DNA oligo cleavage fluorescence, 5 h | activation, % at 20 µM | hit rate 0.32% among 350,000; in the data active means activation above about 50%
Target sequence (P0AE70 whole entry, looked up): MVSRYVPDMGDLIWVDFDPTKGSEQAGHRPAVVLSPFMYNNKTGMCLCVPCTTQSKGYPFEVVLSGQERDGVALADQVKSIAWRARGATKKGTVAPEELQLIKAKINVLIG
Anthrax LF inh2: anthrax lethal factor protease inhibition; multiplex microsphere protease cleavage assay, LF; hit rate 0.12% among 360,000; P15917; AID 588501; inhibition, % at 10 µM
Each line names hits and unclear results; the compound was inactive in the other large screens. Unless noted, no stated cut-off is given here; in the data, active means inhibition above about 30%; inconclusive means no clear call, values can overlap the other calls; inactive means below that.

CCNC(=S)NNC(=O)c1cccn(Cc2ccc(Cl)cc2Cl)c1=O	BoNT A protease inconclusive, Autofluor counter 22212
O=C(CSc1nc2ccccc2s1)N/N=C/c1ccco1	none
COc1ccc(-c2nnn(CC(=O)N(CC(=O)NCCC(C)C)c3ccccc3)n2)cc1OC	Autofluor counter 21028
COc1cccc(C(=O)NCc2ccco2)c1OC	none
COCCN1C(=O)/C(=C/c2ccc(N3CCCC3)cc2)SC1=S	Autofluor counter 18513, MazEF act 318
Cc1noc(C)c1C(=O)OCC(=O)c1cc(C)n(Cc2ccccc2Cl)c1C	Autofluor counter 22970
C=CCn1c(CCNC(=O)c2cccs2)nnc1SCC(=O)Nc1cccc(F)c1	Autofluor counter 17039
Cc1occc1-c1nnc(SCC(=O)N2CCN(c3ccccc3)CC2)n1C	none
CCOc1ccc(N(CC(=O)NCc2ccccc2)C(=O)Cn2nnc(-c3ccc(C)o3)n2)cc1	none
CCc1ccc(CCC(=O)Nc2nnc(C)s2)o1	BoNT A protease inconclusive, Autofluor counter 20941
CCc1ccc(C(=O)C(C)OC(=O)c2nn(C)c(=O)c3ccccc23)cc1 (centres undefined)	none
COc1ccc(CC(=O)OCc2nnc(-c3ccccc3)o2)cc1	none
COc1ccc2cc(C(c3nnnn3C3CCCC3)N3CCc4ccccc4C3)c(=O)[nH]c2c1 (centres undefined)	none
COc1cc(Br)cc2cc(C(=O)N3CCN(c4ccccn4)CC3)c(=O)oc12	Autofluor counter 23664
Cc1cccc(NC(=O)CSc2nnc(-c3ccc(S(=O)(=O)N4CCOCC4)cc3)n2C)c1	Autofluor counter 16637
CCC(=O)Nc1ccc(S(=O)(=O)Nc2cc(C)on2)cc1	none
CCCCCNC(=O)c1ccccc1SC	Autofluor counter 16772
CCOc1cc(-c2noc(N)c2C#N)cc(OCC)c1OCC	none
CC1(C(=O)NC2CCCCC2)CCC(=O)N1CC(F)(F)F (centres undefined)	none (no result: MazEF act)
COC(=O)C1=C(C(=O)OC)[C@@H]2N(C)c3ccc(OC)cc3[C@@]23C[C@@H](C(=O)OC)N(C(=O)COCc2ccccc2)C3=N1	none (no result: BoNT A protease, Autofluor counter, BoNT-F LC inh, Anthrax LF inh2)
CCOc1ccc(S(=O)(=O)NCCC(=O)NCC(c2ccc(OC)cc2)N2CCCCC2)cc1 (centres undefined)	BoNT A protease inconclusive, Autofluor counter inconclusive, BoNT-F LC inh inconclusive, Anthrax LF inh2 inconclusive
Cn1c(=O)c2[nH]c(-c3ccccc3)c(O)c2n(C)c1=O	MazEF act active
COc1ccc(CCN(Cc2cc3cccc(C)c3[nH]c2=O)C(=O)NC2CCCCC2)cc1OC	Autofluor counter 23128
CC(C)CN(C(=O)C1=COCCO1)c1c(N)n(Cc2ccccc2)c(=O)[nH]c1=O	none
COc1ccc(Cn2c(N)c(S(=O)(=O)c3cccs3)c3nc4ccccc4nc32)cc1	none
O=C(NCCCO)NC12CC3CC(CC(C3)C1)C2	Autofluor counter 19797
Cc1ccc(CCN2CC(C(=O)NCCCOC(C)C)CC2=O)cc1 (centres undefined)	Autofluor counter 21642
O=C(c1cc(-c2ccc3c(c2)OCO3)on1)N1CCOCC1	BoNT A protease inconclusive, Autofluor counter 23477
Cc1c(Cl)cccc1NC(=S)N1CCCCCC1	none
COc1ccc(COCC(O)CN2CCN(S(=O)(=O)c3ccc(C(C)C)cc3)CC2)cc1 (centres undefined)	none
CCn1c(SCc2nc3ccccc3[nH]2)nnc1-c1ccccc1OC	none
Nn1c(SCC(=O)Nc2ccc3c(c2)OCCO3)nnc1-c1ccncc1	none
CC(C)OCCCNC(=O)c1ccc(CS(=O)(=O)Cc2ccccc2F)o1	Autofluor counter 20731
CC1(C(=O)Nc2nnc(SCc3ccccc3)s2)Cc2ccccc2C(=O)O1 (centres undefined)	Autofluor counter 22013
COC(=O)c1c(NC(=O)Cc2cccs2)sc2c1CCCC2	none
CC(C)CC(=O)OCc1cn(-c2ccccc2)nn1	Autofluor counter 21300
COc1cc(S(=O)(=O)N2CCOCC2)ccc1NC(=O)COC(=O)c1cc(OC)c(OC)c(OC)c1	none
CC(C)c1ccc(N2C(=NC(=O)C3CC3)SC3CS(=O)(=O)CC32)cc1 (centres undefined)	none
Cc1ncoc1C(=O)Nc1ccccc1-c1ccccc1	Autofluor counter 23728
COCCCN1C(=O)C(CC(=O)NC(c2ccccc2)c2ccccc2)CC(C(=O)N2CCOCC2)=C1C (centres undefined)	none
CC(C)COC(=O)Nc1nnc(SCc2ccccc2F)s1	Autofluor counter 22547
COc1cccc(C(=O)c2c(-c3ccccc3)ncc3cc(OC)c(OC)cc23)c1	none
Cc1ccc(N(Cc2ccccc2)C(=O)c2cccc(S(=O)(=O)N3CCOCC3)c2)cc1	none
O=C(Cc1c(C(=O)O)[nH]c2ccccc12)Nc1ccc2c(c1)OCO2	Autofluor counter 16805
COc1ccc([C@@H]2C[C@H]3CN(Cc4ccccc4OC)C(=O)[C@]34CCCN24)cc1C	Autofluor counter 19989
Fc1ccc(CN2CCCCCC2)c(F)c1	Autofluor counter 22437
CN(c1ccccc1)C(c1ccc(F)cc1)c1nnnn1C1CCCC1 (centres undefined)	BoNT A protease inconclusive, Autofluor counter 23833
CCC(C)(C(=O)NC1CCCC1)N(Cc1ccco1)C(=O)c1ccccn1 (centres undefined)	none
CC(C)(C)NC(=O)CSc1nc(O)cc(=O)[nH]1	none
COc1ccc(-n2c(COc3ccc(C)cc3)nnc2SCc2ccc(C#N)cc2)cc1	Autofluor counter 19083
Cc1ccccc1CN(C)C(=O)[C@H](Cc1ccccc1)NC(=O)c1ccco1	none
Nc1ccnn1C1CCNCC1	Autofluor counter 19137
COc1cccc(NC(=O)C2CCN(S(=O)(=O)c3ccc4c(c3)OCCO4)CC2)c1	Autofluor counter 22969
Cc1ccc(S(=O)(=O)N(C)/N=C2/C(=O)N(CC(=O)O)c3ccccc32)cc1	none
Cc1ccc(Cn2ccc(NC(=O)c3cc(-c4ccco4)on3)n2)cc1	Autofluor counter 21800
O=C(Nc1c2c(nn1-c1ccc(F)cc1)CS(=O)(=O)C2)C12CC3CC(CC(C3)C1)C2	BoNT A protease inconclusive, Autofluor counter 24380
C=CCOc1ccccc1/C=c1\sc2nc(=O)c(C)nn2c1=O	Autofluor counter 23330
CCN1C(=O)C(CC(=O)Nc2ccc(F)cc2)N(Cc2ccc3c(c2)OCO3)C1=S (centres undefined)	none
Cc1cccc(NC(=O)CSc2ncnc3sc(C)c(C)c23)n1	none
CCCCCC1CC(CC#CCN2CCOCC2)C(=O)O1 (centres undefined)	Autofluor counter 21965
Cc1ccc(S(=O)(=O)NC(=O)C2(C)CCN2C(=O)CCc2ccc(Cl)cc2Cl)nc1 (centres undefined)	none (no result: MazEF act)
O=C(OCC(=O)N1CCCCC1)c1cc(NS(=O)(=O)c2ccc(Cl)c([N+](=O)[O-])c2)ccc1O	none
COc1ccc(NC(=O)c2ccc3ccccc3c2OC)cc1	BoNT-F LC inh inconclusive
COc1ccc(-c2nnc(N)s2)cc1	Autofluor counter 23923
COc1ccc2[nH]c(=O)c(CN(C(=O)c3cccnc3)c3cc(C)ccc3C)cc2c1	Autofluor counter 18114
CN(C)c1ccc(C(=O)Nc2ccc(S(=O)(=O)NC3=NCCCCC3)cc2)cc1	Autofluor counter 22816
Clc1ccccc1/C=N/NC1=Nc2cccc3cccc1c23	MazEF act 231.0
CCOc1ccccc1NC(=O)Cn1nnc(C(=O)NCc2ccc3c(c2)OCO3)c1N	MazEF act 65
Cc1ccc(N/C(N)=N/c2nc(CSc3ccc(C)cc3)cc(=O)[nH]2)cc1	Autofluor counter 23020
C=CCSc1ncccc1C(=O)NCc1ccc(C)cc1	Autofluor counter 19941
